Results on eleven compounds are retold here after PubChem BioAssay.

Molecules are shown by their SMILES.

The test can be described thus: HepG2 cell viability effects, profiling panel, calcein-AM fluorescence, 48 h, basal (AID 1164). Note: test concentration not given here. Conditions: higher = more signal.
For the compound `COC(=O)[C@@]1(Cc2ccccc2N=[N+]=[N-])N=C(c2ccc(OCCCO)cc2)O[C@H]1c1ccccc1`, the z-score was -5.47.
The value for `C=C(COC)/C(=C/C[C@@H](OC(=O)c1ccncc1)c1cccc(OCCO)c1)c1cc(C(=O)OC)ccc1OC` was -1.45; that for `COCCCNC(=O)[C@]1(Cc2ccccc2)N=C(c2ccc(OCCCO)cc2)O[C@@H]1c1ccccc1N=[N+]=[N-]` was -1.47; that for `Cc1ccccc1C(O)C1C=CC2C(=O)N(C)C(=O)C2N1Nc1ccc([N+](=O)[O-])cc1[N+](=O)[O-]` (stereo unspecified) was 0.839.
The value for `CCCCCCCCCCC(O)C1C=CC2C(=O)NC(=O)C2N1Nc1ccccn1` (stereo unspecified) was -4.08; that for `Cc1ccc(S[C@]2(C(=O)O)CC(=O)N(C3CCCCC3)[C@@H]2c2ccc(CO)cc2)cc1` was 0.952; that for `CC(C)c1ccc(NN2C(C(O)c3ccccn3)C=CC3C(=O)N(c4ccccc4)C(=O)C32)cc1` (stereo unspecified) was -0.293.
Consider `COc1ccc(C(=O)Nc2ccc(CN3C(=O)[C@@]4(O[C@@H](CC(=O)N5Cc6ccccc6C[C@H]5CO)[C@H]([Si](C)(C)c5ccc(OC)cc5)[C@H]4C)c4ccccc43)cc2)cc1`, for which the z-score was -0.856.
`CCOC(=O)C[C@H]1[C@H](OC(=O)c2cc3ccccc3oc2=O)[C@@H](NC(=O)c2ccc3ccccc3n2)c2cc(OCCCO)ccc2N1C(=O)c1ccc2ccccc2n1`: the z-score is 0.717.
For `COC(=O)[C@]1(Cc2ccccc2CN=[N+]=[N-])N=C(c2ccc(OCCCO)cc2)O[C@@H]1c1ccccc1`, the z-score is -4.37.
Next, `COC(=O)[C@@]1(Cc2ccccc2)[C@H]2c3cc(C(=O)N4CCCC4)n(Cc4ccccc4)c3C[C@H]2CN1C(=O)c1ccccc1`: -0.0065.
